Several values for one entry are separate records, joined by “and”; a condition that tells them apart may be missing. Equal values may be shown once. The panel holds about 83,000 compounds, 20% with a hit somewhere; the sample as a whole holds those more often.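 Growth was measured after 48 h exposure to one concentration of compound in 96-well plates. Values under 10 count as active.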 Activity calls are given as the source filed them.

39 compounds from PubChem BioAssay (NCI) can be followed below.

This assay concerns MDA-MB-468 breast. The experiment in a line: NCI-60 one-dose screen, 48 h (100 = growth as untreated, 0 = no growth, -100 = all killed). The conditions noted are these: 10 µM unless noted.
`CN(C)CCCNc1c2ccccc2nc2ccccc12`: the growth is 83.4% (inactive).
Next, `CN=S(=O)(NC(=O)c1ccc(Cl)cc1Cl)c1ccc(Br)s1` (centres undefined): 88.3% (inactive); `CCOC(=O)c1c(C)[nH]c2ccc(O)cc12`: 102% (inactive).
With `CC(=O)c1ccc(Br)c([N+](=O)[O-])c1` the figure was 112% (inactive); with `COc1ccc(Nc2nc(N/N=C/c3ccc(O)cc3)nc(Nc3ccc([N+](=O)[O-])cc3)n2)cc1`, 117% (inactive); with `O=C(Nc1ccccc1)Nc1ncnc2c1ncn2-c1ccccc1`, 74.3% (inactive).
Take `CCN(CC)CCCNC(=O)c1ccc(N)cc1O`: the growth was 85.7% (inactive).
With `CCCc1cc2c(cc1CN(Cc1cc3c(cc1CCC)OCO3)C(=N)OCC)OCO2` the figure was 60.8% (inactive).
Turning to `CN(CCCCCCCCNc1ccnc2ccccc12)Cc1ccc(-c2ccc(-c3ccc(C#N)cc3)s2)cc1`, the growth was -50.4% (active).
For `Cc1ccc(-c2nc(SCC(=O)N3CCN(c4cc5c(cc4F)c(=O)c(C(=O)O)cn5C4CC4)CC3)nc(Cl)c2C#N)cc1`, the growth was 95% (inactive).
Take `CC1(COc2ccc3ncc(C#Cc4cncc(C(=O)Nc5cccc(C(F)(F)F)c5)c4)n3n2)COC1`: the growth was 102% (inactive).
With `CN1CCN(Cc2ccc(NC(=O)c3cncc(C#Cc4cnc5cccnn45)c3)cc2C(F)(F)F)CC1` the figure was 37.8% (inactive); with `O=C(/C=C/c1ccco1)Nc1ncc(Cc2ccc(F)cc2)s1`, 21.5% (inactive).
With `O=C(c1nc2ccccc2[nH]1)C1C(c2ccc(F)cc2)C2CC3CCCCC3N2[C@@]12C(=O)Nc1ccc(Cl)cc12` (some centres undefined) the figure was 41.6% (inactive).
Next, `Clc1cc(Cl)cc(Nc2ccc3cc(OCCCN4CCOCC4)ccc3n2)c1`: 40.9% (inactive); `C#CCn1c2c(c3ccccc31)C[C@]1(C)[C@H]3CC[C@@H]4[C@@H]5C(=CCC[C@H]5C(=C)C)CC[C@@]4(C)[C@]3(C)CC[C@H]1C2(C)C`: 117% (inactive).
`Cc1ccc(S(=O)(=O)NC(=O)NCCSSCCNC(=O)NS(=O)(=O)c2ccc(C)cc2)cc1`: the growth was 97.6% (inactive).
With `O=C(O)c1ccc(-c2nn(-c3ccc(C(=O)O)cc3)cc2CNc2ccc(Br)cc2)cc1` the figure was 114% (inactive); with `CC(=O)N(C(C)=O)c1ccc(C)cc1`, 98.9% (inactive).
With `O=S(=O)(NCCCNc1cc(-c2cn(-c3ccccc3)nc2-c2cccc(O)c2)ccn1)c1cccc2ccccc12` the figure was -18.4% (active); with `COc1ccc(CCNC(=S)NN)cc1OC`, 128% (inactive).
With `Nc1ncc(-c2ccc(C(F)(F)F)cc2)c(NC2CCCCCC2)n1` the figure was -3.25% (active); with `O=C(O)CN1C(=O)C=CC1=O`, 104% (inactive).
Regarding `N=C(N)c1nn(C2OC(CO)C(O)C2O)c2nc[nH]c(=O)c12` (centres undefined), the growth was -59% (active).
Next, `COc1ccc([N+](=O)[O-])cc1OC`: 108% (inactive) and 101% (inactive); `COc1cc2c(c(OC)c1)C1c3ccccc3NC(=O)N1CC2` (centres undefined): -0.759% (active); `O=C(c1nn(-c2ccccc2)c2c1CC(NCc1ccc(F)cc1)CC2)N1CCCCC1` (centres undefined): 97% (inactive).
With `COc1cc(-c2n/c(=C\c3c(O)[nH]c4ccc(Cl)cc34)cc3c2=Nc2ccccc2-3)ccc1F` the figure was -7.14% (active); with `COc1cc(-c2nc(NC(C)=O)sc2-c2ccnc(NCCNS(=O)(=O)c3ccccc3)n2)ccc1Cl`, 20.8% (inactive); with `O=C1c2cc3c(cc2-c2c1c1ccc(F)cc1c(=O)n2CCCNCCO)OCO3`, -70.8% (active).
Next, `O=C(/C=C/c1ccccc1)c1ccccc1`: 74.8% (inactive); `FC(F)(F)Oc1cccc(-c2cnc3ccc(-c4ccncc4)nn23)c1`: -10.5% (active).
As to `COC(=O)[C@H](C)NC(=O)NC(=O)NC(=O)CI`, the growth is 70.2% (inactive).
With `O=C(/C=C/c1cc2ccccc2[nH]c1=O)c1ccc2c(c1)OCO2` the figure was 114% (inactive); with `COc1ccc(/C(=C\c2ccccc2)C(=O)O)cc1OC`, 93.2% (inactive); with `COc1cc(C)c2sc3ccccc3c(=O)c2c1NCCN(C)C`, 49% (inactive).
Next, `O=C(O)C(Cc1ccccc1)N1C(=O)/C(=C/C(Cl)=C/c2ccc([N+](=O)[O-])cc2)SC1=S` (centres undefined): -12.8% (active); `CCN1C/C(=N\S(=O)(=O)c2ccccc2)N(CC)C1=S`: 97.7% (inactive); `COc1ccc(C2CC(c3cccc(Nc4ccnc5cc(Cl)ccc45)c3)=NN2c2ccc(Cl)cc2)cc1` (centres undefined): 64% (inactive).
